VDR inh – Inhibitors of the vitamin D receptor (VDR): qHTS; Vitamin D3 receptor (Homo sapiens), P11473; VDR-SRC2-3 peptide fluorescence polarization, 2 h; Potency, µM, for inactives: max response, negative = inhibition, usual class: inhibitors; 0.93% of 400,000 active; AID 504847, 2011; further: on the % scale 0 is the no-effect control and ±100 the full control effect
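Two reagent solutions held at 4 deg C in the dark were dispensed, compounds pinned at 23 nl, and the mixture incubated 2 h at room temperature. Read-out: fluorescence polarization of VDR–SRC2-3 peptide binding.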
G9a block – qHTS Assay for Inhibitors of Histone Lysine Methyltransferase G9a. Histone-lysine N-methyltransferase EHMT2 (Homo sapiens), Q96KQ7. G9a H3K9 monomethylation, AlphaScreen, 2 h. Potency, µM (series often up to 102 µM), for the others: at the top dose activity, negative = inhibition, actives largely listed as inhibitors. 8.8% of 350,000 active. AID 504332, 2011; further: on the % scale 0 is the no-effect control and ±100 the full control effect; nearly all actives have a fitted effect of over 75% in size
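Readings reflect AlphaScreen signal from monomethyl-H3K9 antibody detection. HMT at 20 nM; substrate b-H3K9 500 nM; cofactor SAM 20 uM; 2 h RT reaction; compounds tested as titrations in qHTS with 15 min preincubation.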
Sfp inh – qHTS Assay for Inhibitors of Bacillus subtilis Sfp phosphopantetheinyl transferase (PPTase); 4'-phosphopantetheinyl transferase ffp (Bacillus subtilis), Q9F4F7; Biochemical Sfp PPTase activity, qHTS; Potency, µM, for the others: largest response in the series, negative = inhibition, usual class: inhibitors; 3.5% of 310,000 active;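 further: the enzyme is Sfp with the accession as filed and its product quenches rhodamine fluorescence; 0% = enzyme reaction without inhibitor and -100% = no enzyme wells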
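Compounds were incubated with enzyme (final 15 nM) for 15 min at room temperature before substrate addition started the reaction. Fluorescence at 525 nm excitation, 598 nm emission was recorded immediately and after 30 minutes.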
12-LOX inh – Primary qHTS assay for inhibitors of human arachidonate 12S-lipoxygenase (ALOX12): Round 2; Potency, µM (highest dose often 108 µM), inactives show at the top dose activity change, negative = inhibition, usual class: inhibitors; purified 12hLO, xylenol orange hydroperoxide absorbance; AID 1671190, 2021; 1.1% of 580,000 active; further: on the % scale 0 is the no-effect control and ±100 the full control effect
Target sequence (P18054 whole entry, looked up): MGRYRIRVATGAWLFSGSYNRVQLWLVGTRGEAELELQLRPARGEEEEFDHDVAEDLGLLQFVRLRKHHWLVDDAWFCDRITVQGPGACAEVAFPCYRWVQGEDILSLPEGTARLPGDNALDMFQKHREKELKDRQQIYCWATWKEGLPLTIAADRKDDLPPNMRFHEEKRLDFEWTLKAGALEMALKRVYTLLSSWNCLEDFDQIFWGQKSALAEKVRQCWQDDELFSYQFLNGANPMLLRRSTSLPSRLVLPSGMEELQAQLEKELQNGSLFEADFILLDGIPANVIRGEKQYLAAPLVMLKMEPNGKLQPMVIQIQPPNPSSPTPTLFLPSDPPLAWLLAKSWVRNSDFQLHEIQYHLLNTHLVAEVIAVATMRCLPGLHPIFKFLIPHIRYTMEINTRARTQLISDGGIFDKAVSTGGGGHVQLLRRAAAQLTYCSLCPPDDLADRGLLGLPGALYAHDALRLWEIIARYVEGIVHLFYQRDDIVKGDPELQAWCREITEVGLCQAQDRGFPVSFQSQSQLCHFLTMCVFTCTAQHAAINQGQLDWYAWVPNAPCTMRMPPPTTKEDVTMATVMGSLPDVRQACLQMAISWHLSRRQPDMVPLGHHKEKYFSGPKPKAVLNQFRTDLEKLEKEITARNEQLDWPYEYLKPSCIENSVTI
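Purified human 12hLO at 150 nM in 25 mM Hepes, 0.01% Triton X-100, pH 7.0, preincubated 15 min at room temperature with compound. Reaction started with 40 uM arachidonic acid, 30 min at room temperature. Hydroperoxide measured by Fe-xylenol orange, 573/405 nm absorbance ratio.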
Glioma ERSR ind – qHTS for Inducers of the Endoplasmic Reticulum Stress Response (ERSR) in Human Glioma: qHTS; 0.02% of 420,000 active; Potency, µM, for inactives: at the highest dose activation, hits mostly activators; U87-MG GRP78 promoter luciferase reporter, 16 h; further: series mostly up to about 76 µM; % of control where 0% means no effect; nearly all actives have a fitted effect of over 35% in size
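Stably transfected U87-MG human glioma cells carrying a GRP78-based luminescent sensor were seeded at 1000 cells/well, pin-dosed with compounds and incubated 16 h. Luciferase reagent was then added, and end-point luminescence was read after 10 min at room temperature.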
Starred values were filed as active, the others as inactive; ? = inconclusive; . = not tested or not shown; ! = a repeat was not active; [ ] = dose if it differs, or a comment. This excerpt belongs to a sample that is enriched for hits. The call rests on the fitted dose curve; in most records, active means well fitted curve in the direction sought with a large enough effect; inconclusive means small, poorly fitted or top-dose-only effect, or another doubt; inactive means no such curve, though single readings can be large; an effect the other way counts as inactive or inconclusive. Potency means the concentration at half of the fitted maximal effect.

SMILES	VDR inh	G9a block	Sfp inh	12-LOX inh	Glioma ERSR ind
CCCCCC(=O)N1C[C@H](n2cc(-c3ccc(F)cc3)nn2)[C@@H](O)C[C@@H]1c1ccc(Cl)cc1	.	.	.	-15%	0%
Cc1nn(C)c(C)c1CS(=O)(=O)c1ccccc1	23%	50µM*	-3%	6%	-1%
Cc1c(C=O)c2ccccn2c1C(=O)c1cccs1	4%	50µM*	?	-22%	-3%
CC(C)(C)c1ccc(C(=O)Nc2ccc(F)c(F)c2F)cc1	.	.	.	2%	.
Cc1ccccc1Nc1nc(-c2sc(NC(=O)c3ccccc3)nc2C)cs1	.	35µM*	25µM*	.	.
COc1ccc(CCn2c3c(c(=O)[nH]c2=S)CN(C)CN3)cc1OC	-3%	.	.	.	.
CC(Oc1cc(Cl)ccc1Cl)c1nc(-c2cccnc2)no1 (centres undefined)	.	.	.	-7%	.
COc1ccc(Nc2nc(N)nc(CN3CCN(c4ccccn4)CC3)n2)cc1	11%	-50%[59 µM]	3%	26%	-1%
Cc1ccc(C2C(C#N)=C(N)Oc3c2sc2ccccc32)o1 (centres undefined)	.	16µM*	56µM*	.	.
CC(=O)N/C(=C\c1ccccc1)C(=O)Nc1ccc(O)cc1	-5%	-4%	15%	4%	5%
CCN1C(c2ccccc2)=C(c2ccccc2)S/C1=C/C=C1\SC(=S)N(C)C1=O	?	5.6µM*	?	?	-7%
O=C(CCC(=O)c1ccc2c(c1)OCCO2)NC1CCCCC1	.	.	.	9%	.
CC(=O)Nc1ccc(-n2c(CCC(=O)O)ccc2-c2ccc(Br)cc2)cc1	-26%	?	.	?	1%
O=C(CSc1nnc(-c2ccc(Cl)cc2)n1Cc1ccco1)N1CCOC1=O	.	.	.	-25%	.
Cc1cc(C)cc(OCC(=O)Nc2nc(-c3cccnc3)cs2)c1	?	10µM*	45µM*	17%	0%
Cc1ccn2c(-c3csc(NCc4ccco4)n3)c(C)nc2c1	-7%	45µM*	?	2%	-6%
COc1cc(C)c(S(=O)(=O)n2c([N+](=O)[O-])cnc2C)cc1C	-21%	17%[0.501 µM]	13%	?	-4%
N#CC(C#N)=C(N)/C(C#N)=C/c1ccc2[nH]ccc2c1	50µM*!	5%[59 µM]	2%	?	-2%
COc1ccc(CNc2nc3ccccc3n2Cc2ccc(C)cc2)cc1OC	2%	79µM*	11%	10%	1%
O=C1NN=C(CSc2n[nH]c(=S)s2)CS1	-21%	2.5µM*	?	?	-6%
CCSc1ccc2nnc(-c3ccc(F)cc3)n2n1	-5%	18µM*	4%	?	-4%
CSCSC1=C(C#N)C(c2ccccc2Cl)C(C(C)=O)=C(C)N1 (centres undefined)	?	4µM*	?	?	-3%
S=c1[nH]nc(CSc2nc3ccccc3s2)n1Cc1ccccc1	-9%	3.2µM*	7%	?	-1%
COCCN(CCOC)Cc1cc(=O)oc2ccccc12	.	.	.	18µM*	-1%
CCC(C)NC(=O)C(NC(=O)c1ccc(C)cc1)C1CCN(C(=O)c2cccc(F)c2)CC1 (centres undefined)	.	.	.	68%	.
SMILES	VDR inh	G9a block	Sfp inh	12-LOX inh	Glioma ERSR ind
CC1(Cc2ccc3c(c2)OCO3)CCCN(C(=O)c2ccccc2-n2cncn2)C1 (centres undefined)	.	.	.	9%	.
CC(/C=C1\SC(=S)N(CC(=O)O)C1=O)=C\c1ccccc1	45µM*	12%[59 µM]	-23%	29%	-3%
CC(C)Cc1nnc(NC(=O)CN2C(=O)c3ccccc3C2=O)s1	11%	25µM*	22µM*	-23%	-4%
COc1ccc(-c2noc(-c3cc4ccc(OC(C)=O)cc4oc3=O)n2)cc1	.	.	.	-3%	.
CCOc1ccccc1C(=O)N(C)CC(=O)Nc1ccc(OC)cc1	-10%	15%	4%	0%	-1%
COc1ccc(-c2cc(=O)c3c(O)c(OC)c(OC)c(OC)c3o2)cc1	0%	.	15%	-7%	0%
Cc1c(-c2nnc(-c3ccc(OC(C)C)cc3)o2)oc2ccccc12	.	.	.	-1%	.
C=CCNC(=S)Nc1sc2c(c1C(N)=O)CCCC2	?	18µM*	50µM*	?	10%
O=C(CSc1oc(-c2ccco2)nc1S(=O)(=O)c1ccc(Cl)cc1)NCC1CCCO1 (centres undefined)	6%	45µM*	-16%	7.9µM*	-1%
Cc1ccc2c(NC(=O)c3ccc(Br)o3)cccc2n1	-12%	.	5%	-4%	4%
S=c1[nH]nc(CCc2ccccc2)n1Cc1ccccc1	3%	3.5µM*	-8%	?	-4%
COc1ccc(CNCC(=O)Nc2ccccc2-n2cccc2)cc1	-2%	6.3µM*	6%	-7%	-3%
COc1ccc(C2(CNC(=O)c3cc(OC)c(OC)c(OC)c3)CCCC2)cc1OC	4%	.	.	-2%	2%
COc1cc(C(=O)NCC(=O)N/N=C/c2cccs2)cc(OC)c1OC	-1%	34%[59 µM]	19%	2%	-3%
O=C(Nc1cccc2c1CCCC2)c1cnc(Cl)c(Cl)c1	.	.	.	-21%	.
COc1cc(/C=N/NC(=O)c2ccc(Cn3cc([N+](=O)[O-])cn3)o2)cc(Br)c1O	?	8.9µM*	-6%	-6%	5%
Cc1cccc(C2NC(=O)c3ccccc3N2)c1 (centres undefined)	-13%	.	.	28%	1%
Cc1ccc(NC(=O)C(=O)NN)cc1	25%	50µM*	5%	-1%	-4%
Cc1ccc(/C(O)=C2/C(=O)C(=O)N(CCCn3ccnc3)C2c2cccnc2)cc1 (centres undefined)	-13%	.	.	-18%	-4%
CC(C)OC(=O)c1ccccc1	.	.	.	14%[176 µM]	.
CCSC1=N/C(=C\C=C2/Oc3ccccc3N2CC)C(=O)S1	17%	13µM*	-7%	?	8%
CCN(CC)S(=O)(=O)c1ccc2nc(CCl)[nH]c2c1	-22%	50µM*	11%	11%	-4%

Compound activity (PubChem BioAssay)
